Records with an inconclusive call do not appear. Active and inactive are the calls of the source. Calls follow the shape of the dose curve; as a rule, active = well fitted cell-killing curve with a large enough effect; inconclusive = small, poorly fitted or top-dose-only effect, or effect the other way; inactive = no such curve, though single readings can be large or run the other way.
Potency is read from the fitted curve at half-maximal effect.

This experiment is described as follows: Quantitative High-Throughput drug screen in 47 multiple myeloma cell lines against the NCATS MIPE library collection: SKMM1_PLB cell viability assay (AID 1919863). Also: nearly all actives have a fitted effect of over 35% in size. As to viability: series mostly up to about 46 µM. The settings on record: SKMM1 myeloma viability, CellTiter-Glo ATP, 48 h; viability: stronger effect = lower value. An excerpt: PI: Beverly A. Mock Ph.D.
Laboratory of Cancer Biology and Genetics,
Center for Cancer Research, National Cancer Institute,
National Institute of Health, Bethesda, Maryland
Drug resistance and disease progression are common in multiple myeloma (MM) patients, underscoring the need for new therapeutic combinations. […] We hypothesized that effective combinations would reduce MYC expression and enhance p16 activity. […] These preclinical data identify potentially useful drug combinations for evaluation in drug-resistant MM and reveal potential mechanisms of combined drug sensitivity.
Described herein is the primary MIPE qHTS used to cherrypick compounds. Validated compounds were then further tested for potential synergistic activiy.
[1] Peat TJ, Gaikwad SM, Dubois W, Gyabaah-Kessie N, Zhang S, Gorjifard S, Phyo Z, Andres M, Hughitt VK, Simpson RM, Miller MA, Girvin AT, Taylor A, Williams D, D'Antonio N, Zhang Y, Rajagopalan A, Flietner E, Wilson K, Zhang X, Shinn P, Klumpp-Thomas C, McKnight C, Itkin Z, Chen L, Kazandijian D, Zhang J, Michalowski AM, Simmons JK, Keats J, Thomas CJ, Mock BA. Drug combinations identified by high-throughput screening promote cell cycle transition and upregulate Smad pathways in myeloma. Cancer Lett. 2023 Aug 1;568:216284. doi: 10.1016/j.canlet.2023.216284. Epub 2023 Jun 24. PMID: 37356470; PMCID: PMC10408729.
SEQUENCE No. (e.g., 1, 2, 3, etc.); […] (e.g., Cells, Incubation, Reagent, etc.); VALUE and DESCRIPTION.
1; Cells; 5 uL; white, solid bottom 1536-well Greiner assay plate.
2; Compounds; 23 nL; Kalypsis pin tool (Wako USA) equipped with a 1536-well pin head to transfer to the assay plates.
3; Incubation; 48 hours; 37C incubation.
4; Reagent;5uL; CellTiter Glo (Promega).
5; Detector; 425V; Luminescence; Viewlux PerkinElmer.
NOTES (numbers refer to Sequence numbers above)
1. The cell-based screening methods employed in this study were like those previously published. Briefly, the corresponding myeloma cell lines were screened in 1,536-well plates with 500 cells, 5-uL per well for inhibition of cell viability (assessed by measuring ATP levels with CellTiterGlo).
2. NCATS MIPE 4.0 library of approved and investigational drugs were added using the Kalypsis pin tool. Wells treated with DMSO only for 100% viability and media only for 0% viability were used as controls.
3. The assay plates were covered and incubated for 48 hours in a 37C, 5% CO2 incubator with controlled humidity.
4. After 48 hours, CellTilter-GloTM luminescent substrate mix (Promega) reagent was added to the assay plate and plates we incubated for 5 min at room temperature.
5. Signal was measured as median relative luminescence units on a ViewLux (PerkinElmer) multiplate reader.
[1] Heske CM, Davis MI, Baumgart JT, Wilson K, Gormally MV, Chen L, Zhang X, Ceribelli M, Duveau DY, Guha R, Ferrer M, Arnaldez FI, Ji J, Tran HL, Zhang Y, Mendoza A, Helman LJ, Thomas CJ. Matrix Screen Identifies Synergistic Combination of PARP Inhibitors and Nicotinamide Phosphoribosyltransferase (NAMPT) Inhibitors in Ewing Sarcoma. Clin Cancer Res. 2017 Dec 1;23(23):7301-7311. doi: 10.1158/1078-0432.CCR-17-1121. Epub 2017 Sep 12. PMID: 28899971; PMCID: PMC6636827.
Regarding `COc1ccc(C2(C#N)CCC(C(=O)O)CC2)cc1OC1CCCC1` (stereo not given), the viability (as a rule, a read-out of living cells in per cent, often relative to untreated cells) is 137% (inactive).

On to `CC(C)C[C@H](NC(=O)[C@H](Cc1ccccc1)NC(=O)c1cnccn1)B(O)O`, for which the Potency was 0.0372 µM (active).

Turning to `Nc1ncn([C@H]2C[C@H](O)[C@@H](CO)O2)c(=O)n1`, the Potency is 5.9 µM (active).

Consider `CC(S)C(=O)NCC(=O)O` (stereo not given), for which the viability was 132% (inactive).

For the compound `Cc1cccc(-c2[nH]ncc2-c2ccc3ncccc3n2)n1`, the viability is 121% (inactive).

In the case of `N=C(N=C(N)N)N1CCOCC1`, the viability is 125% (inactive).

On to `Cc1cc(=O)c2c(O)c3c(O)cc(=O)c4c3c3c(cc(O)c1c23)C(C)(C)C=4O`, for which the Potency is 5.26 µM (active).

As to `COc1cc(Nc2c(C#N)cnc3cc(OCCCN4CCN(C)CC4)c(OC)cc23)c(Cl)cc1Cl`, the Potency was 23.5 µM (active).

For the compound `C[C@H](Cc1ccc(O)c(O)c1)[C@@H](C)Cc1ccc(O)c(O)c1`, the Potency is 18.7 µM (active).

Turning to `NC(=O)Cc1cccc(C(=O)c2ccccc2)c1N`, the viability was 121% (inactive).

With `CCC(C)(Oc1ccc(C2(c3ccc(OC(C)(CC)C(=O)O)cc3)CCCCC2)cc1)C(=O)O` (stereo not given), the viability is 130% (inactive).

Take `O=C(NC(Cc1cc(=O)[nH]c2ccccc12)C(=O)O)c1ccc(Cl)cc1` (stereo not given): the viability is 118% (inactive).

With `CNC[C@H](O)c1ccc(O)c(O)c1`, the Potency is 12.1 µM (active).

For `Clc1ccc(C(Cn2ccnc2)OCc2c(Cl)cccc2Cl)c(Cl)c1` (stereo not given), the Potency was 26.4 µM (active).

With `O=Nc1c(-c2c(O)[nH]c3cc(Br)ccc23)[nH]c2ccccc12`, the Potency is 20.9 µM (active).

Turning to `Cc1nccn1CC1CCc2c(c3ccccc3n2C)C1=O` (stereo not given), the viability was 99.5% (inactive).

In the case of `CN(c1nccc(=O)[nH]1)C1CCN(c2nc3ccccc3n2Cc2ccc(F)cc2)CC1`, the viability was 125% (inactive).

Regarding `CC1=C(C)C(=O)C(C(CCCCCC(=O)O)c2ccccc2)=C(C)C1=O` (stereo not given), the viability was 86.2% (inactive).

`C[C@]12CCC(=O)C=C1CC[C@@H]1[C@H]2[C@@H](O)C[C@@]2(C)[C@H]1CC[C@]2(O)C(=O)CO`: the viability was 138% (inactive).

Turning to `CCCc1cc(=O)[nH]c(=S)[nH]1`, the viability is 115% (inactive).

Turning to `Cc1nc(-c2ccc(OCC(C)C)c(C#N)c2)sc1C(=O)O`, the viability was 114% (inactive).

Take `Cn1c(NCCN(CCO)CCCc2ccc([N+](=O)[O-])cc2)cc(=O)n(C)c1=O`: the viability was 107% (inactive).

For the compound `Cc1ncc([N+](=O)[O-])n1CC(C)O` (stereo not given), the viability is 126% (inactive).

On to `CCCCCCCCOc1ccccc1C(=O)Nc1ccc(C(=O)OCC[N+](C)(CC)CC)cc1`, for which the Potency is 26.4 µM (active).

For `O=C(O)c1cc(=O)c2c(OCC(O)COc3cccc4oc(C(=O)O)cc(=O)c34)cccc2o1`, the viability was 125% (inactive).

Take `COc1ccc2cc([C@H](C)C(=O)O)ccc2c1`: the viability was 105% (inactive).

For the compound `CN(C)C(=O)COC(=O)Cc1ccc(OC(=O)c2ccc(N=C(N)N)cc2)cc1`, the viability is 150% (inactive).

As to `N[C@@H](Cc1cc(I)c(Oc2cc(I)c(O)c(I)c2)c(I)c1)C(=O)O`, the viability is 121% (inactive).

With `Cc1nc2n(c(=O)c1CCN1CCC(c3noc4cc(F)ccc34)CC1)CCCC2`, the viability was 134% (inactive).

In the case of `Nc1ccn([C@@H]2O[C@H](CO)[C@@H](O)C2O)c(=O)n1` (stereo not given in full), the viability is 123% (inactive).

For `Cc1cc(O)c2c(c1)C(=O)c1cc(O)cc(O)c1C2=O`, the Potency was 20.9 µM (active).

As for `O=C(CCc1ccc(O)cc1)c1c(O)cc(O)cc1O`, the Potency was 1.05 µM (active).

For the compound `S=c1nc[nH]c2nc[nH]c12`, the viability is 104% (inactive).

`COc1c2occc2cc2ccc(=O)oc12`: the viability is 118% (inactive).

Consider `CCCCc1ccc2nc(NC(=O)OC)[nH]c2c1`, for which the Potency is 0.0469 µM (active).

As for `CC(=O)O[C@H]1C(=O)[C@@]2(C)C([C@H](OC(=O)c3ccccc3)[C@]3(O)C[C@H](OC(=O)[C@H](O)[C@@H](NC(=O)c4ccccc4)c4ccccc4)C(C)=C1C3(C)C)[C@]1(OC(C)=O)CO[C@@H]1C[C@@H]2O` (stereo not given in full), the Potency was 0.0033 µM (active).

As for `CC1(C)CCC(C)(C)c2cc(NC(=O)c3ccc(C(=O)O)cc3)ccc21`, the Potency is 14.8 µM (active).

As for `Cc1ccc(C)c(OCCCC(C)(C)C(=O)O)c1`, the viability was 118% (inactive).

For the compound `Cc1cc2cc3c(C)cc(=O)oc3c(C)c2o1`, the Potency is 26.4 µM (active).

As to `CN(C)CCc1c[nH]c2ccc(Cn3cncn3)cc12`, the viability was 127% (inactive).

For the origin of these results see PubChem BioAssay (NCATS).
